According to PubChem BioAssay (NCI):
The panel holds about 79,000 compounds, 15% with a hit somewhere; the sample as a whole holds those more often. Active and inactive are the calls of the source. No stated cut-off is given here; in the data, active means growth inhibition above about 70%; inactive means the rest.

Columns and labels:
[1] = NCI Yeast Anticancer Drug Screen. Data for the rad52 strain (AID 147);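 further: 0% = growth of vehicle-treated control cultures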; conditions: S. cerevisiae rad52 mutant growth inhibition, hits give high values
Outline: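 Screen used a yeast mutant impaired in DNA repair. After compound exposure, growth was measured. Values reflect inhibition compared with vehicle-treated cells.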

[2] = NCI Yeast Anticancer Drug Screen. Data for the wt1 strain (AID 149);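 further: 0% = growth of vehicle-treated wt1 cultures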; conditions: S. cerevisiae wt1 strain (SPY 50644) growth inhibition, hits give high values
Outline: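 wt1 strain grown with compound or vehicle; inhibition taken from the growth difference.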

[3] = NCI Yeast Anticancer Drug Screen. Data for the rad50EPP+ strain (AID 151);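 further: 0% = growth of vehicle-treated control cultures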; conditions: S. cerevisiae rad50 mutant strain, hits give high values
Outline: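 Exposing the rad50EPP+ strain to each compound, growth was compared with vehicle-only cultures to give inhibition.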

[4] = NCI Yeast Anticancer Drug Screen. Data for the rad50 strain (AID 155);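 further: 0% = growth of vehicle-only cultures of the same strain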; conditions: S. cerevisiae rad50 strain growth inhibition, hits give high values
Outline: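 DNA repair mutant yeast, compound exposure, growth read-out; inhibition is taken relative to vehicle.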

[5] = NCI Yeast Anticancer Drug Screen. Data for the mec2-1 strain (AID 157); conditions: S. cerevisiae mec2-1 strain, hits give high values
Outline: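 Readout is yeast growth inhibition, normalised to vehicle-treated controls, in the mec2-1 strain exposed to compound.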

[6] = NCI Yeast Anticancer Drug Screen. Data for the sgs1 mgt1 strain (AID 161);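 further: 0% = growth of cultures given vehicle only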; conditions: S. cerevisiae sgs1 mgt1 strain, hits give high values
Outline: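 Growth of a repair-deficient yeast mutant was monitored after compound treatment and expressed as inhibition relative to vehicle-treated cultures.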

[7] = NCI Yeast Anticancer Drug Screen. Data for the CLN2oe strain (AID 163);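 further: 0% = growth of vehicle-only control cultures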; conditions: S. cerevisiae CLN2oe strain, hits give high values
Outline: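 Values reflect how much compound exposure reduced yeast growth, referenced to vehicle-exposed cells. Assay organism is a strain with a defined genetic change affecting cell-cycle control.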

[8] = NCI Yeast Anticancer Drug Screen. Data for the cln2 rad14 strain (AID 165);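 further: 0% = growth equal to vehicle treated cultures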; conditions: S. cerevisiae cln2 rad14 strain, hits give high values
Outline: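 Relative to vehicle controls, growth inhibition of compound-treated cln2 rad14 yeast was recorded.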

[9] = NCI Yeast Anticancer Drug Screen. Data for the bub3 strain (AID 167); conditions: S. cerevisiae bub3 mutant strain, hits give high values
Outline: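 In this screen, a yeast mutant lacking normal mitotic checkpoint function is challenged with compound. Relative growth versus vehicle gives the inhibition value.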

[10] = NCI Yeast Anticancer Drug Screen. Data for the wt2 strain (AID 169);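 further: 0% = growth of vehicle-treated yeast cultures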; conditions: S. cerevisiae wt2 strain growth inhibition, hits give high values
Outline: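 Values express reduction in yeast growth under compound treatment, referenced to vehicle-treated cells.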

[11] = NCI Yeast Anticancer Drug Screen. Data for the mlh1 strain (AID 171);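 further: 0% = growth of vehicle-treated control cultures of the same strain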; conditions: S. cerevisiae mlh1 strain growth inhibition, hits give high values
Outline: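 Steps: expose the defined-mutant yeast strain to compound; expose a parallel culture to vehicle; measure growth; express compound effect as inhibition relative to the vehicle culture.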

[12] = NCI Yeast Anticancer Drug Screen. Data for the sgs1 strain (AID 173);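 further: 0% = growth of vehicle-only control cultures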; conditions: S. cerevisiae sgs1 mutant, hits give high values
Outline: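 Treat defined-mutant yeast with compound; measure growth; calculate inhibition relative to vehicle-treated cells.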

[13] = NCI Yeast Anticancer Drug Screen. Data for the mlh1 rad18 strain (AID 175); conditions: S. cerevisiae mlh1 rad18 strain growth inhibition, hits give high values
Outline: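 Test agents were incubated with a yeast strain of defined genotype (DNA damage repair defect). Inhibition of growth was derived by comparison with vehicle-exposed cultures.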

[14] = NCI Yeast Anticancer Drug Screen. Data for the rad18 strain (AID 177); conditions: S. cerevisiae rad18 mutant growth inhibition, hits give high values
Outline: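 A genetically defined yeast mutant impaired in DNA damage repair was treated with test compounds, then its growth was measured against cultures receiving vehicle alone.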

[15] = NCI Yeast Anticancer Drug Screen. Data for the mgt1 strain (AID 153); conditions: S. cerevisiae mgt1 mutant growth inhibition, hits give high values
Outline: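 Genetically defined yeast (mgt1) treated with compound; inhibition of growth expressed against vehicle-treated controls.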

[16] = NCI Yeast Anticancer Drug Screen. Data for the rad14 strain (AID 159);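 further: 0% = growth of vehicle-treated control cultures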; conditions: S. cerevisiae rad14 strain growth inhibition, hits give high values
Outline: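 DNA repair-defective yeast, compound-exposed; % growth inhibition derived by comparison with vehicle-treated controls.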

[17] = at 5.0 µM (retest, dose inferred, filed as 0.5)
[18] = at 50.0 µM (retest, dose inferred, filed as 5.0)

Measured: growth inhibition

C/C(CCl)=N/NC1=NC(c2ccccc2Cl)P(=O)(NCCCNP2(=O)SC(N/N=C(/C)CCl)=NC2c2ccccc2Cl)S1 (configuration not stated)
active: [4]; at 50.0 µM 96% | [5]; at 50.0 µM 96.3% | [6]; at 50.0 µM 93.2% | [8]; at 50.0 µM 92.3% | [9]; at 50.0 µM 95.2% | [13]; at 50.0 µM 95.9%
inactive: [1]; at 1.2 µM -2% | [1]; at 3.7 µM -2% | [1]; at 11.0 µM -2% | [1]; at 33.0 µM 5% | [1]; at 100.0 µM 8% | [2]; at 1.2 µM 3% | [2]; at 3.7 µM -4% | [2]; at 11.0 µM -5% | [2]; at 33.0 µM -3% | [2]; at 100.0 µM -1% | [3]; at 1.2 µM 0% | [3]; at 3.7 µM 2% | [3]; at 11.0 µM 10% | [3]; at 33.0 µM 43% | [3]; at 100.0 µM 33% | [4]; at 1.2 µM 4% | [4]; at 3.7 µM 4% | [4]; [17] -21% | [4]; at 11.0 µM 23% | [4]; at 33.0 µM 38% | [4]; [18] 8% | [4]; at 100.0 µM 34% | [5]; at 1.2 µM -4% | [5]; at 3.7 µM -4% | [5]; [17] -12% | [5]; at 11.0 µM -6% | [5]; at 33.0 µM -5% | [5]; [18] 2% | [5]; at 100.0 µM -1% | [6]; [17] -2% | [6]; [18] 51% | [7]; at 1.2 µM -13% | [7]; at 3.7 µM -4% | [7]; at 11.0 µM -1% | [7]; at 33.0 µM -16% | [7]; at 100.0 µM -22% | [8]; [17] -18% | [8]; [18] -4% | [9]; at 1.2 µM 0% | [9]; at 3.7 µM -5% | [9]; [17] -32% | [9]; at 11.0 µM 0% | [9]; at 33.0 µM 25% | [9]; [18] 61% | [9]; at 100.0 µM 18% | [10]; at 1.2 µM 0% | [10]; at 3.7 µM -2% | [10]; at 11.0 µM -2% | [10]; at 33.0 µM 17% | [10]; at 100.0 µM 13% | [11]; at 1.2 µM -2% | [11]; at 3.7 µM 3% | [11]; at 11.0 µM 4% | [11]; at 33.0 µM 22% | [11]; at 100.0 µM 16% | [12]; at 1.2 µM 0% | [12]; at 3.7 µM -2% | [12]; at 11.0 µM 0% | [12]; at 33.0 µM 19% | [12]; at 100.0 µM 16% | [13]; [17] -5% | [13]; [18] 18% | [14]; at 1.2 µM 1% | [14]; at 3.7 µM 10% | [14]; at 11.0 µM 9% | [14]; at 33.0 µM 27% | [14]; at 100.0 µM 23%

CC1=C2C(=C[C@@](C)(CO)[C@@H]2O)C(=O)[C@](C)(O)C12CC2
inactive: [1]; at 1.2 µM 2% | [1]; at 3.7 µM 9% | [1]; at 11.0 µM 21% | [1]; at 33.0 µM 42% | [2]; at 1.2 µM 1% | [2]; at 3.7 µM -1% | [2]; at 11.0 µM 0% | [2]; at 33.0 µM 0% | [2]; at 100.0 µM 25% | [3]; at 1.2 µM -3% | [3]; at 3.7 µM -1% | [3]; at 11.0 µM 1% | [3]; at 33.0 µM -2% | [3]; at 100.0 µM 1% | [15]; at 1.2 µM -3% | [15]; at 3.7 µM -1% | [15]; at 11.0 µM 0% | [15]; at 33.0 µM 2% | [15]; at 100.0 µM 0% | [4]; at 1.2 µM 2% | [4]; at 3.7 µM 2% | [4]; at 11.0 µM 11% | [4]; at 33.0 µM 31% | [4]; at 50.0 µM 33.8% | [5]; at 1.2 µM 0% | [5]; at 3.7 µM 0% | [5]; at 11.0 µM 1% | [5]; at 33.0 µM 13% | [5]; at 50.0 µM 22.9% | [5]; at 100.0 µM 48% | [16]; at 1.2 µM 1% | [16]; at 3.7 µM -1% | [16]; at 11.0 µM 4% | [16]; at 33.0 µM 13% | [16]; at 100.0 µM 41% | [6]; at 50.0 µM 44% | [7]; at 1.2 µM -5% | [7]; at 3.7 µM -8% | [7]; at 11.0 µM -10% | [7]; at 33.0 µM -13% | [7]; at 100.0 µM -5% | [8]; at 50.0 µM 22.6% | [9]; at 1.2 µM -4% | [9]; at 3.7 µM -5% | [9]; at 11.0 µM -7% | [9]; at 33.0 µM -10% | [9]; at 50.0 µM -41% | [9]; at 100.0 µM -12% | [11]; at 1.2 µM 0% | [11]; at 3.7 µM 1% | [11]; at 11.0 µM 2% | [11]; at 33.0 µM 3% | [11]; at 100.0 µM 7% | [12]; at 1.2 µM 3% | [12]; at 3.7 µM 10% | [12]; at 11.0 µM 24% | [12]; at 33.0 µM 50% | [13]; at 50.0 µM 11.7% | [14]; at 1.2 µM 37%
active: [1]; at 100.0 µM 74% | [4]; at 100.0 µM 70% | [12]; at 100.0 µM 73% | [14]; at 3.7 µM 74% | [14]; at 11.0 µM 90% | [14]; at 33.0 µM 93% | [14]; at 100.0 µM 95%

C[N+]1(CCCl)CC[N+](C)(CCCl)CC1 (configuration not stated)
active: [1]; at 100.0 µM 95% | [2]; at 100.0 µM 95% | [15]; at 100.0 µM 97% | [4]; [18] 95% | [4]; at 50.0 µM 97.2% | [4]; at 100.0 µM 96% | [5]; at 33.0 µM 81% | [5]; [18] 99% | [5]; at 50.0 µM 96.7% | [5]; at 100.0 µM 98% | [16]; at 100.0 µM 96% | [6]; [18] 98% | [6]; at 50.0 µM 96.1% | [7]; at 100.0 µM 95% | [8]; [18] 96% | [8]; at 50.0 µM 94.3% | [9]; [17] 78% | [9]; [18] 98% | [9]; at 50.0 µM 97% | [9]; at 100.0 µM 97% | [10]; at 100.0 µM 94% | [11]; at 100.0 µM 94% | [12]; at 100.0 µM 96% | [13]; [18] 97% | [13]; at 50.0 µM 97.6% | [14]; at 100.0 µM 97%
inactive: [1]; at 1.2 µM 0% | [1]; at 3.7 µM 3% | [1]; at 11.0 µM 5% | [1]; at 33.0 µM 36% | [2]; at 1.2 µM 0% | [2]; at 3.7 µM -1% | [2]; at 11.0 µM 1% | [2]; at 33.0 µM 14% | [15]; at 1.2 µM -2% | [15]; at 3.7 µM 1% | [15]; at 11.0 µM 3% | [15]; at 33.0 µM 29% | [4]; at 1.2 µM 1% | [4]; at 3.7 µM 2% | [4]; [17] 18% | [4]; at 11.0 µM 4% | [4]; at 33.0 µM 48% | [5]; at 1.2 µM -3% | [5]; at 3.7 µM -3% | [5]; [17] 21% | [5]; at 11.0 µM 2% | [16]; at 1.2 µM 1% | [16]; at 3.7 µM 3% | [16]; at 11.0 µM 7% | [16]; at 33.0 µM 56% | [6]; [17] 29% | [7]; at 1.2 µM -3% | [7]; at 3.7 µM -2% | [7]; at 11.0 µM 3% | [7]; at 33.0 µM 32% | [8]; [17] 2% | [9]; at 1.2 µM 1% | [9]; at 3.7 µM 1% | [9]; at 11.0 µM -5% | [9]; at 33.0 µM 29% | [10]; at 1.2 µM 0% | [10]; at 3.7 µM 0% | [10]; at 11.0 µM 1% | [10]; at 33.0 µM 14% | [11]; at 1.2 µM 0% | [11]; at 3.7 µM -1% | [11]; at 11.0 µM 0% | [11]; at 33.0 µM 13% | [12]; at 1.2 µM 0% | [12]; at 3.7 µM -1% | [12]; at 11.0 µM 1% | [12]; at 33.0 µM 34% | [13]; [17] 13% | [14]; at 1.2 µM -2% | [14]; at 3.7 µM -1% | [14]; at 11.0 µM 5% | [14]; at 33.0 µM 61%
